# Results reported in PubChem BioAssay.
# Inconclusive results are not listed. Calls of active or inactive are those of the source. Unless noted, no stated cut-off is given here; in the data, active means inhibition above about 80%; inactive means the rest.
# Experiments:
# [1] = growth inhibition of DIPG glioma cells, dose response, cell-based, SU-DIPG-XIII, MIPE4.0, CellTiter-Glo, qHTS (AID 1347061; cut-off not given, nearly all actives have AC50 up to about 37 µM;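 further: cells exposed to compound for 48 hours before readout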); conditions: SU-DIPG-XIII viability, CellTiter-Glo ATP luminescence
# [2] = growth inhibition of DIPG glioma cells, dose response, cell-based, JHH-DIPG-1, MIPE4.0, CellTiter-Glo, qHTS (AID 1347062; cut-off not given, nearly all actives have AC50 up to about 27 µM); conditions: JHH-DIPG-1 viability, CellTiter-Glo ATP luminescence
# [3] = growth inhibition of DIPG glioma cells, dose response, cell-based, SU-DIPG-IV, MIPE4.0, CellTiter-Glo, qHTS (AID 1347063; cut-off not given, nearly all actives have AC50 up to about 30 µM;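 further: compound exposure lasted 48 hours before the viability readout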); conditions: SU-DIPG-IV viability, CellTiter-Glo ATP luminescence
# [4] = SU-DIPG-VI glioma cell viability, MIPE4.0 library, CellTiter-Glo luminescence, qHTS (AID 1347066; cut-off not given, nearly all actives have AC50 up to about 30 µM;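 further: cells exposed to compound for 48 hours before readout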); conditions: CellTiter-Glo ATP luminescence
# [5] = LFS_MB_P medulloblastoma growth inhibition, cell-based, chromothripsis tumors, cisplatin or BGB combos (AID 1671449); conditions: LFS_MB_P medulloblastoma cells;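 further: cells exposed for 96 hours; 0% = vehicle DMSO and 100% = killing by high DMSO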
# [6] = HDN33 neuroblastoma growth inhibition, cell-based, chromothripsis tumors, cisplatin or BGB combos (AID 1671450); conditions: HDN33 neuroblastoma cells, stronger effect = higher value;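 further: cells exposed to compound for four days; 0% = vehicle DMSO and 100% = cell killing by high DMSO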
# [7] = ICB984 medulloblastoma cell growth inhibition, synergistic combos for chromothripsis tumors, cisplatin or BGB combos (AID 1671451; call rule not given here;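 further: cells exposed for 96 hours before readout; 0% = vehicle DMSO and 100% = killing by high DMSO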); conditions: ICB984 medulloblastoma cells, drug combinations, stronger effect = higher value
# [8] = LFS_MB_1R medulloblastoma cell growth inhibition, synergistic combos for chromothripsis tumors, cisplatin or BGB combos (AID 1671452); conditions: LFS_MB_1R medulloblastoma cells, stronger effect = higher value;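 further: cells exposed for 96 hours before readout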
# [9] = HTB85 osteosarcoma cell growth inhibition, synergistic combos for chromothripsis tumors, BGB or cisplatin IC20 combos (AID 1671453); conditions: HTB85 osteosarcoma cells, drug combinations, stronger effect = higher value;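 further: cells exposed for 96 hours before readout; 0% = vehicle DMSO and 100% = high DMSO killing control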
# [10] = MDA-MB-436 breast carcinoma cell growth inhibition, synergistic combos for chromothripsis tumors, BGB or cisplatin combos (AID 1671458; call rule not given here;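 further: cells exposed for 96 hours; 0% = vehicle DMSO and 100% = killing by high DMSO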); conditions: MDA-MB-436 breast carcinoma growth inhibition, drug combinations, stronger effect = higher value
# [11] = growth inhibition of BT084 medulloblastoma cells, cell-based, ICGC_MB145, cisplatin and BGB IC40 combos (AID 1671461); conditions: drug combinations, stronger effect = higher value;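 further: cells exposed to drugs for 96 hours; 0% = vehicle DMSO and 100% = high DMSO full killing control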
# [12] = growth inhibition of RCMB18 medulloblastoma cells, cell-based, cisplatin and BGB IC40 combos (AID 1671462); conditions: stronger effect = higher value;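 further: cells exposed to compound for four days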
# [13] = growth inhibition of CRL1545 osteosarcoma cells, cell-based, cisplatin and BGB IC20 combos (AID 1671464); conditions: stronger effect = higher value;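 further: cells exposed to compound for 96 hours before readout; 0% = vehicle DMSO and 100% = high DMSO killing control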
# [14] = measured here: combination with BGB IC40, at 0.05 µM
# [15] = measured here: with BGB IC20 combination, at 0.5 µM
# [16] = measured here: with cisplatin IC20 combination, at 0.5 µM
# [17] = measured here: combination with cisplatin, at 0.5 µM
smiles,measurement,setting,value
O=C(O)CO.[NH2-].[NH2-].[Pt+2],outcome,[1],inactive
same,outcome,[2],inactive
same,outcome,[3],inactive
same,outcome,[4],inactive
same,inhibition,"[5]; at 0.5 µM, stronger effect = higher value",-35.8% (inactive)
same,inhibition,"[5]; measured here: combination with BGB IC20, at 0.005 µM",-22.6%
same,inhibition,"[5]; measured here: combination with BGB IC40, at 0.005 µM",-55.5%
same,inhibition,[5]; [14],-20.9%
same,inhibition,"[5]; measured here: combination with cisplatin, at 0.5 µM, stronger effect = higher value",-40.8%
same,inhibition,"[5]; measured here: combination with cisplatin, at 5 µM, stronger effect = higher value",-22.9%
same,inhibition,"[6]; BGB combo, at 5 µM",-38.9%
same,inhibition,[6]; at 0.5 µM,11.9% (inactive)
same,inhibition,"[6]; cisplatin combo, at 5 µM",6.72%
same,inhibition,[6]; [15],3.13%
same,inhibition,[6]; [16],36.3%
same,inhibition,"[6]; single agent, at 5 µM",-22.5%
same,inhibition,"[7]; BGB IC20 combo, at 0.005 µM",-33.3%
same,inhibition,"[7]; BGB IC40 combo, at 0.005 µM",-24.4%
same,inhibition,"[7]; BGB IC40 combo, at 0.05 µM",-27.5%
same,inhibition,[7]; at 0.5 µM,-23.1% (inactive)
same,inhibition,"[7]; cisplatin combo, at 0.05 µM",-34.1%
same,inhibition,"[7]; cisplatin combo, at 0.5 µM",-33.3%
same,inhibition,"[7]; cisplatin combo, at 5 µM",-25.6%
same,inhibition,"[7]; measured here: 5 uM single agent, at 5 µM",-2.84%
same,inhibition,[8]; at 0.5 µM,-13.7% (inactive)
same,inhibition,[8]; [14],-19.6%
same,inhibition,[8]; [17],-19.7%
same,inhibition,"[8]; measured here: combination with cisplatin, at 5 µM",-34.1%
same,inhibition,[9]; at 0.5 µM,1.55% (inactive)
same,inhibition,"[9]; measured here: with BGB IC20, at 0.5 µM",26.1%
same,inhibition,"[9]; measured here: with BGB IC20, at 5 µM",-2.11%
same,inhibition,"[9]; measured here: with cisplatin IC20, at 0.5 µM",-15.5%
same,inhibition,"[9]; measured here: with cisplatin IC20, at 5 µM",-7.66%
same,inhibition,"[9]; single agent, at 5 µM",-0.083%
same,inhibition,[10]; at 0.5 µM,-15.3% (inactive)
same,inhibition,"[10]; measured here: BGB combination, at 0.5 µM",-9.4%
same,inhibition,"[10]; measured here: BGB combination, at 5 µM",1.16%
same,inhibition,"[10]; measured here: cisplatin combination, at 0.5 µM",-35.5%
same,inhibition,"[10]; measured here: cisplatin combination, at 5 µM",-23.8%
same,inhibition,[11]; at 0.5 µM,-4.94% (inactive)
same,inhibition,"[11]; cisplatin combination, at 0.5 µM",2.17%
same,inhibition,"[11]; cisplatin combination, at 5 µM",-267%
same,inhibition,"[11]; measured here: BGB IC40 combination 0.05 uM, at 0.05 µM",-15.1%
same,inhibition,"[11]; single agent, at 5 µM",-4.36%
same,inhibition,[12]; at 0.5 µM,-16.2% (inactive)
same,inhibition,"[12]; cisplatin combo, at 5 µM",4.38%
same,inhibition,"[12]; measured here: BGB IC40 combination, at 0.05 µM",-28.2%
same,inhibition,[12]; [17],6.48%
same,inhibition,"[12]; single agent, at 5 µM",-8.12%
same,inhibition,[13]; at 0.5 µM,-2.61% (inactive)
same,inhibition,[13]; [15],-12.1%
same,inhibition,[13]; [16],0.578%
same,inhibition,"[13]; single agent, at 0.05 µM",-10.5%
same,inhibition,"[13]; single agent, at 5 µM",-18%
NC1CCC(Nc2nc(Nc3ccc(C(=O)N4CCCCC4)cc3)c3ncn(-c4cccc(F)c4)c3n2)CC1 (stereo not drawn),outcome,[1],inactive
same,outcome,[2],inactive
same,outcome,[3],inactive
same,outcome,[4],inactive
